Source: PubChem BioAssay (National Center for Advancing Translational Sciences (NCATS))
D1 antag: Antagonist of Human D 1 Dopamine Receptor: qHTS | D(1A) dopamine receptor (Homo sapiens), P21728 | HEK293 TREx D1 cells, calcium flux, dopamine EC80; stronger effect = lower value | activity change, negative = inhibition, % at 10 µM | 3.2% of 360,000 active | AID 504652, 2011; in the data active means activity change below about -30%
Target sequence (P21728 whole entry, looked up): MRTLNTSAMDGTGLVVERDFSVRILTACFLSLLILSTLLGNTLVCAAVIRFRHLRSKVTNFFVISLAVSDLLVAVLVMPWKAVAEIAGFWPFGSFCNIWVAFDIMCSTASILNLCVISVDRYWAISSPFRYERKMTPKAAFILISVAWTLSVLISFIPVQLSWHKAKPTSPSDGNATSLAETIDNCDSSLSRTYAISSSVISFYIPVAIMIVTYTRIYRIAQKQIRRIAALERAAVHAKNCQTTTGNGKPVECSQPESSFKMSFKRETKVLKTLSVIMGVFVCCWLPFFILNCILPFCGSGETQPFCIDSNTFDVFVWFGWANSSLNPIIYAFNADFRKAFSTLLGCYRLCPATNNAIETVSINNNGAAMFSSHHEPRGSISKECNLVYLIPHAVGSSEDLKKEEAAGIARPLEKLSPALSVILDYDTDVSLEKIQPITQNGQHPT
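Tetracycline-induced HEK293 T-REx cells with force-coupled D1 receptor were loaded with a no-wash calcium dye. Compound was added after a 10 s baseline and read kinetically for 180 s; EC80 dopamine was then added and calcium flux followed another 180 s.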
DRD3 agonist: qHTS of D3 Dopamine Receptor Agonist: qHTS | 0.58% of 410,000 active | D3R DiscoveRx beta-arrestin cells, luminescence, 90 min | max activation, % | D(3) dopamine receptor (Homo sapiens), P35462; in the data active means max activation above about 30%
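Cells at 1500/well, incubated overnight, then treated with pinned compounds (dopamine as control) for 90 min at 37 degrees C. DiscoveRx reagent added for 30 - 60 minutes at room temperature; luminescence read.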
DRD3 antagonist: qHTS of D3 Dopamine Receptor Antagonist: qHTS | D3R cells, DiscoveRx beta-arrestin luminescence, antagonist mode; stronger effect = lower value | D(3) dopamine receptor (Homo sapiens), P35462 | 2.5% of 360,000 active | max response, negative = inhibition, %; in the data active means max response below about -50%; inconclusive means no clear call, values can overlap the other calls
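Cells plated overnight at 1500 cells/well, then exposed to library compounds with dopamine controls for 90 minutes at 37 degrees C. DiscoveRx reagent added for 30–60 minutes at room temperature; luminescence read, quantitative HTS format.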
D1 ag: Allosteric Agonists of the Human D1 Dopamine Receptor: qHTS | activation, % at 2 µM | 1% of 360,000 active | AID 504660, 2011 | HEK293 T-REx D1 cells, calcium flux, agonist mode; in the data active means activation above about 30%
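Inducible HEK293 T-REx D1 cells, force-coupled to calcium signalling, were plated at 4000 cells/well with tetracycline and held overnight at 30 C. After no-wash calcium dye loading, compound-evoked calcium rise over 180 s flagged agonists.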
D1 PAM: Potentiators of Human D1 Dopamine Receptor: qHTS. HEK293 TREx D1 cells, calcium flux, dopamine EC20 potentiation. potentiation, % at 10 µM. 0.036% of 360,000 active. AID 504651, 2011; in the data active means potentiation above about 30%
BCR signal inh: qHTS Assay to Find Inhibitors of Chronic Active B-Cell Receptor Signaling. ABC-DLBCL IkBa-CBG/CBR reporter, luminescence ratio, 4 h. Potency, µM (doses to about 46.1 µM), actives largely listed as inhibitors. 0.05% of 340,000 active; active means well fitted inhibition curve with a large enough effect in the signal ratio, with a control signal flat, not every such curve was filed as active; inconclusive means small, poorly fitted or top-dose-only effect, or effect the other way, or a change in a side signal; the % refers to the signal ratio
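Concentration-response series (up to 46 uM) were applied to TMD8 dual-reporter cells for 4 h at 37C with doxycycline. Green/red ratio, after filter-overlap correction, defined %Activity; red signal alone was normalised to basal cells and zero luminescence.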
Numbers stand for hits; 0 = inactive; ? = inconclusive; - = no result given; ! = not confirmed by another sample. In the library only some 6% were active in any assay of this set; here they are far more common.

SMILES | D1 antag | DRD3 agonist | DRD3 antagonist | D1 ag | D1 PAM | BCR signal inh
CC(C)NC(=O)C1CCN(C2CCN(C(=O)Cc3ccc4c(c3)OCO4)CC2)CC1 | -33 | 0 | 0 | 0 | 0 | 0
COc1ccccc1OCC(O)CN1CCN(C(=O)c2ccccc2)CC1 (configuration not stated) | -36 | 0 | 0 | 0 | 0 | 0
CCNC(=O)c1c(NC(=O)Cc2coc3ccc(CC)cc23)sc2c1CCCC2 | 0 | 0 | - | 0 | 0 | -
C=CC[n+]1c(-c2ccc(Cl)cc2Cl)csc1Nc1c(C)n(C)n(-c2ccccc2)c1=O | 0 | 0 | -81 | 0 | 0 | ?
COc1ccc(-c2c(C)nn3c(C(F)(F)F)cc(-c4ccccc4)nc23)cc1OC | 0 | 0 | - | 0 | 0 | -
COc1ccc(C(=O)N(Cc2ccccc2)Cc2cc3cc4c(cc3[nH]c2=O)OCCO4)cc1 | 0 | 0 | 0 | 0 | 0 | 0
COc1ccc(-c2noc(N3CCC(C(=O)Nc4ccccc4F)CC3)n2)cc1 | 0 | 0 | 0 | 0 | 0 | 0
CN1CCC/C1=C/C=C1\SC(=S)NC1=O | 0 | 0 | -64 | 81 | 0 | 0
CCCn1c(=N)c(C(=O)NC2CCCC2)cc2c(=O)n3cc(C)ccc3nc21 | 0 | 0 | - | 0 | 0 | -
Cc1ccc(NC(=O)C2CCCN2S(=O)(=O)c2cccc3nsnc23)c(Br)c1 (configuration not stated) | 0 | 0 | - | 0 | 0 | -
Cc1cc2c(s1)c1cnn(Cc3cc(F)c(F)c(F)c3)c(=O)c1n2C | 0 | - | - | 0 | 0 | -
c1ccc(-c2cc(CSc3nc4ccccc4[nH]3)on2)cc1 | -31 | 0 | 0 | 0 | 0 | ?
COc1ccc(C(=O)/C=C/C(=O)N(CC(=O)NC2CCCCC2)Cc2ccccc2)c(O)c1 | 0 | 0 | -115 | 0 | 0 | ?
CCc1ccc(-c2cc(C)no2)cc1S(=O)(=O)NCc1ccc(OC)cc1 | 0 | 0 | - | 0 | 0 | -
O=C(O)Cn1c(C(=O)Nc2nc(-c3ccccc3Cl)cs2)cc2ccccc21 | - | 0 | - | - | - | -
COc1ccc(/C=N/NC(=O)CN2CCS(=O)(=O)CC2)cc1 | 0 | 0 | -52 | 0 | 0 | 0
CCCCC1Cc2[nH][nH]c(=O)c2C(c2ccc(Cl)cc2)O1 (configuration not stated) | - | 0 | ? | - | - | -
CCOC(=O)c1cccc(NC(=O)CCS(=O)(=O)c2ccc3c(c2)CCN3C(=O)CC)c1 | 0 | 0 | - | 0 | 0 | -
O=C(Nc1ccccc1O)c1ccccc1O | 0 | 0 | 0 | 0 | 0 | ?
c1cc2c(cc1-n1cnnn1)OCO2 | 0 | 0 | 0 | 0 | 0 | 0
O=c1[nH]c(=O)n(Cc2ccc(Oc3ccccc3)cc2)cc1Br | 0 | - | - | 0 | 0 | 0
CCOC(=O)C1(CCOc2ccccc2)CCN(Cc2cccc(F)c2)CC1 | 0 | 0 | -52.6 | 0 | 0 | 0
O=C(Nc1cccc(C(F)(F)F)c1)n1cc(-c2ccccn2)c(N2CCOCC2)n1 | -46.8 | 0 | 0 | 0 | 0 | ?
N#Cc1c(F)cccc1N1CCN(Cc2ccc3c(c2)OCO3)CC1 | -37 | 0 | -91 | 0 | - | 0
CCOc1ccc(C(=O)/C=C/c2ccc(SC)cc2)cc1 | -30 | 0 | 0 | 0 | 0 | ?
SMILES | D1 antag | DRD3 agonist | DRD3 antagonist | D1 ag | D1 PAM | BCR signal inh
Cc1ccc(CNC(=O)C2CCC(=O)N(Cc3cccc(F)c3)C2)s1 (configuration not stated) | - | 0 | 0 | - | - | -
COc1cccc(NC(=O)NCCCN2CCN(c3ccc(F)cc3)CC2)c1 | 0 | 0 | -56 | 0 | 0 | 0
CC(C)CCN(C(=O)Cc1ccc(Cl)c(Cl)c1)c1c(N)n(Cc2ccccc2)c(=O)[nH]c1=O | 0 | 0 | -72 | 0 | 0 | ?
CN(C)c1nc(N)nc2c1ncn2C1OC(CO)CC1O (configuration not stated) | - | 0 | 0 | - | - | -
Cc1ccc2nc3n(c(=O)c2c1)-c1ncccc1C(=O)NC3Cc1ccccc1 (configuration not stated) | - | 0 | 0 | - | - | -
COc1cccc(NC(=O)CN(C)C(=O)c2ccc(-n3cncn3)c([N+](=O)[O-])c2)c1 | 0 | 0 | 0 | 0 | 0 | 0
Cc1ccccc1-c1ccc2c(c1)O[C@H](CN(C)C(=O)C1CC1)[C@@H](C)CN([C@@H](C)CO)S2(=O)=O | - | 0 | 0 | - | - | -
O=C(c1cccc([N+](=O)[O-])c1)N1CCN(Cc2ccc3c(c2)OCO3)CC1 | -30 | 0 | 0 | 0 | 0 | 0
CCCOc1ccc(NC(=O)c2c(-c3ccccc3)noc2C)cc1 | 0 | 0 | 0 | 0 | 0 | 0
Nc1c(N(CCC2=CCCCC2)C(=O)Cc2ccc(F)cc2)c(=O)[nH]c(=O)n1Cc1ccccc1 | 0 | 0 | 0 | 0 | 0 | 0
O=C(CCc1ccccc1)N1CCc2c([nH]c3ccccc23)C1c1ccc(Cl)cc1 (configuration not stated) | 0 | 0 | - | 0 | 0 | -
O=[N+]([O-])c1ccc2ncnc(N3CCN(Cc4ccc5c(c4)OCO5)CC3)c2c1 | 0 | 43 | 0 | 0 | 0 | 0
CC1CCN(CC(=O)Nc2ccc(S(=O)(=O)N3CCCC(C)C3)cc2)CC1 (configuration not stated) | -32.2 | 0 | 0 | 0 | 0 | 0
Nc1nonc1C(=O)NCCNCc1ccc(Cl)c(Cl)c1 | 0 | 0 | - | 0 | 0 | -
CCCC(=O)N1CCC1(C)C(=O)NS(=O)(=O)c1ccc(C(C)(C)C)cc1 (configuration not stated) | - | 0 | 0 | - | - | -
COc1ccccc1-c1c(C)nn2c(N3CCN(c4ccc(Cl)cc4)CC3)cc(C)nc12 | 0 | 0 | - | 0 | 0 | 0
COc1ccc(S(=O)(=O)N2CCN(C3CCCCCCC3)CC2)cc1 | -68! | 0 | 0 | 0 | 0 | 0
CN1CCc2cccc3c2[C@@H]1Cc1ccc(O)c(O)c1-3 | -58 | 44 | 0 | 0 | 0 | ?
COc1cc(S(=O)(=O)NCc2ccccc2)ccc1-n1cnnn1 | 0 | 0 | 0 | 0 | - | 0
Clc1cccc(CSc2nncn3c2cc2sccc23)c1 | 0 | 0 | - | 0 | 0 | -
Cc1ccc(-c2nn(CC(=O)NC3CCCCC3)c3c2cnc2ccc(F)cc23)cc1C | 0 | 0 | - | 0 | 0 | -
